Activity calls are given as the source filed them.

Consider 9 molecules from PubChem BioAssay.

A short description of assay [1]: optical density shifts of acrAB sulA E. coli – strain DRC41, OD650, 48 h, E. coli filamentation inducer project, primary screen (AID 1152).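 Also: E. coli MC1000 strain DRC41 lacking acrAB efflux pump and sulA.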 As to conditions: higher = more signal, called active from +8 up or from −8 down.
Assay [2] is described as follows: probe aLefty1 binding on compound microarray – biochemical, small-molecule microarray, 635/667 nm fluorescence, primary screen (AID 1153).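 Also: score merges spot fluorescence with signal-to-noise ratio from the scanned slide images.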 The note with it: higher = more signal.
Assay [3] can be described thus: plasmodial surface anion channel blockers, osmotic lysis – cell-based, P. falciparum Indochina, OD700, 1 h, primary screen (AID 1154). The note with it: P. falciparum Indochina infected RBC osmotic lysis, higher = more signal, called active from +8 up or from −8 down.
Assay [4] in a line: plasmodial surface anion channel blockers, osmotic lysis – cell-based, P. falciparum Indochina, OD700, 2 h, primary screen (AID 1155).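 Also: lysis reports solute entry through the parasite surface anion channel PSAC.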 The note with it: P. falciparum Indochina infected erythrocytes, higher = more signal, called active from +8 up or from −8 down.
Assay [5] is described as follows: changes in parasitized red cell lysis, either direction – P. falciparum Indochina, OD700, 3 h, PSAC antagonist project, primary screen (AID 1156). The note with it: P. falciparum-infected erythrocytes, osmotic lysis, higher = more signal, called active from +8 up or from −8 down.
Assay [6] in a line: plasmodial surface anion channel blockers, osmotic lysis – cell-based, P. falciparum Indochina, OD700, 18 h, primary screen (AID 1157). The note with it: P. falciparum Indochina infected erythrocytes, osmotic lysis OD700, 18 h; higher = more signal, called active from +8 up or from −8 down.
The nature of assay [7]: S6 kinase pathway phospho-S6 level changes – cell-based, A549, cytoblot, luminescence, serum-stimulated, primary screen (AID 1158).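 Also: serum-stimulated A549 lung adenocarcinoma cells; signal is phosphorylated S6 detected by cytoblot immunostaining with HRP secondary.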 As to conditions: 5 h, higher = more signal.
Assay [8] concerns the target NADPH oxidase 2 (Homo sapiens) (UniProt P04839). Put plainly: compounds shifting NOX2 Amplex Red fluorescence – cell-based, HEK293-NOX2, PMA-stimulated, NOX inhibitor project, primary screen (AID 1159). Also: test concentration not given here. As to conditions: 45 min, higher = more signal, called active from +8 up or from −8 down.
For assay [9], the target named is NADPH oxidase 4 (Homo sapiens) (UniProt Q9NPH5). Put plainly: compounds shifting NOX4 Amplex Red fluorescence – cell-based, HEK293-NOX4, tetracycline-induced, NOX inhibitor project, primary screen (AID 1160). The note with it: HEK293-NOX4, Amplex Red H2O2 fluorescence, 45 min; higher = more signal, called active from +8 up or from −8 down.
Assay [10] addresses NADPH oxidase 5 (Homo sapiens) (UniProt Q96PH1). Briefly: compounds shifting NOX5 Amplex Red fluorescence – cell-based, HEK293-NOX5, NOX inhibitor project, primary screen (AID 1161). The note with it: HEK293-NOX5, ionomycin, 45 min, higher = more signal.
Assay [11] can be described thus: compound effects on lung adenocarcinoma cell viability – A549, calcein-AM fluorescence, 48 h, basal, profiling panel (AID 1162). Also: test concentration not given here. As to conditions: higher = more signal.
Assay [12] can be described thus: compound effects on differentiated 3T3-L1 adipocyte viability – cell-based, 3T3-L1 adipocytes, calcein-AM fluorescence, 48 h, basal, profiling panel (AID 1163). Also: test concentration not given here. As to conditions: 3T3-L1 adipocytes viability, higher = more signal.
Assay [13] can be described thus: compound effects on hepatocellular carcinoma cell viability – HepG2, calcein-AM fluorescence, 48 h, basal, profiling panel (AID 1164). Also: test concentration not given here. The note with it: higher = more signal.
A short description of assay [14]: compound effects on multiple myeloma cell viability – MM1S, calcein-AM fluorescence, 48 h, basal, profiling panel (AID 1165). Also: test concentration not given here. As to conditions: higher = more signal.
Assay [15] in a line: calcein-AM signal in unstimulated myeloma cells – cell-based, calcein-AM fluorescence, 48 h, PK04 Diversity Set, profiling panel (AID 1166).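 Also: cells grown under basal conditions without added stimulus; test concentration not given here.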 The note with it: RPMI8226 myeloma viability, higher = more signal.
A short description of assay [16]: JC-1 mitochondrial signal, unstimulated HepG2 cells – cell-based, JC-1 fluorescence, 24 h, 100 nL compound, profiling panel (AID 1167). Also: test concentration not given here. As to conditions: HepG2 mitochondrial potential, higher = more signal.
A short description of assay [17]: JC-1 mitochondrial signal, unstimulated adipocytes – cell-based, JC-1 fluorescence, 3T3-L1 adipocytes, 24 h, 100 nL compound, profiling panel (AID 1168). Also: test concentration not given here. As to conditions: JC-1 mitochondrial fluorescence, higher = more signal, called active from +8 up or from −8 down.
The nature of assay [18]: JC-1 mitochondrial signal, unstimulated myeloma cells – cell-based, JC-1 fluorescence, RPMI8226, 24 h, 100 nL compound, profiling panel (AID 1169). Also: test concentration not given here. The note with it: JC-1 mitochondrial potential fluorescence, higher = more signal.
Assay [19] in a line: JC-1 mitochondrial signal, unstimulated MM1S myeloma – cell-based, JC-1 fluorescence, 24 h, 100 nL compound, profiling panel (AID 1170). Also: test concentration not given here. As to conditions: MM1S mitochondrial potential, higher = more signal.
Assay [20] in a line: resazurin metabolic signal in A549 cells – cell-based, resazurin fluorescence, 24 h, PK04 Diversity Set, profiling panel (AID 1171). Also: test concentration not given here. The note with it: A549 viability, higher = more signal, called active from +8 up or from −8 down. On the technique in general: Alamar Blue is a resazurin reagent that responds to reducing activity.

Chain of NADPH oxidase 5 (Homo sapiens) (Q96PH1 whole entry, looked up): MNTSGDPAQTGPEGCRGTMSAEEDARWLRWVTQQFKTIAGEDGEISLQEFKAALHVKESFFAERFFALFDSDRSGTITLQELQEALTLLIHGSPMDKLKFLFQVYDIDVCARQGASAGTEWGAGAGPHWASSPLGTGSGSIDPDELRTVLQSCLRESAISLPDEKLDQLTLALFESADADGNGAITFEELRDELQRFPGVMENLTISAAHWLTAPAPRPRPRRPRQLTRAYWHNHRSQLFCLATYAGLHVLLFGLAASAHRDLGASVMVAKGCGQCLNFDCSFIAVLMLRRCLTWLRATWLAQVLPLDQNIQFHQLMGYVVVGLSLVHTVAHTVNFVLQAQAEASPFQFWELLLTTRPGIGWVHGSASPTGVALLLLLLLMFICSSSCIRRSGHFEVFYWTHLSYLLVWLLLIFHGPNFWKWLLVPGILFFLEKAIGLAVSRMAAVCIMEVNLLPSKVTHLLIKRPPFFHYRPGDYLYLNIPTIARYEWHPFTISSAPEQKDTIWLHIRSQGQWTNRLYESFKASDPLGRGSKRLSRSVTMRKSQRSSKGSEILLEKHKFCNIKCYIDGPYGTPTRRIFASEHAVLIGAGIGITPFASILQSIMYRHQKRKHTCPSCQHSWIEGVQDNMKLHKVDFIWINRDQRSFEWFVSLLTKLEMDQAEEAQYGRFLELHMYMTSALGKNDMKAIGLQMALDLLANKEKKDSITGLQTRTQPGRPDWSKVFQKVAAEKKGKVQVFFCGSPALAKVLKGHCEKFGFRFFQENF
Chain of NADPH oxidase 4 (Homo sapiens) (Q9NPH5 whole entry, looked up): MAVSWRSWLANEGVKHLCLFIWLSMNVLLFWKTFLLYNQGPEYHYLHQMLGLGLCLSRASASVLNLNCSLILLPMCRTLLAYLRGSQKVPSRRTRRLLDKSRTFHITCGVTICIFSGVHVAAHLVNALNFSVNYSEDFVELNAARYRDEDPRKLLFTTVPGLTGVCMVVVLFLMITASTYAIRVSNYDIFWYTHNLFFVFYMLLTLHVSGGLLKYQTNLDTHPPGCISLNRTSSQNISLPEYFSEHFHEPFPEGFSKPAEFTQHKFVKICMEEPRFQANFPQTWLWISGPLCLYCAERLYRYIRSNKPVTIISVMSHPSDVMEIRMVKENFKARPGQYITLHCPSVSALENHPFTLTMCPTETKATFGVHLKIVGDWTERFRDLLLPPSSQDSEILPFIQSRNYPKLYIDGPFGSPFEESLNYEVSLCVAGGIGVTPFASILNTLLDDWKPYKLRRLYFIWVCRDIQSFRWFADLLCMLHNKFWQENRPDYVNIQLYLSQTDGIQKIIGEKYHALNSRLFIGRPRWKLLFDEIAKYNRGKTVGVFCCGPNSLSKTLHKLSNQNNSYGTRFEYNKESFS
Chain of NADPH oxidase 2 (Homo sapiens) (P04839 whole entry, looked up): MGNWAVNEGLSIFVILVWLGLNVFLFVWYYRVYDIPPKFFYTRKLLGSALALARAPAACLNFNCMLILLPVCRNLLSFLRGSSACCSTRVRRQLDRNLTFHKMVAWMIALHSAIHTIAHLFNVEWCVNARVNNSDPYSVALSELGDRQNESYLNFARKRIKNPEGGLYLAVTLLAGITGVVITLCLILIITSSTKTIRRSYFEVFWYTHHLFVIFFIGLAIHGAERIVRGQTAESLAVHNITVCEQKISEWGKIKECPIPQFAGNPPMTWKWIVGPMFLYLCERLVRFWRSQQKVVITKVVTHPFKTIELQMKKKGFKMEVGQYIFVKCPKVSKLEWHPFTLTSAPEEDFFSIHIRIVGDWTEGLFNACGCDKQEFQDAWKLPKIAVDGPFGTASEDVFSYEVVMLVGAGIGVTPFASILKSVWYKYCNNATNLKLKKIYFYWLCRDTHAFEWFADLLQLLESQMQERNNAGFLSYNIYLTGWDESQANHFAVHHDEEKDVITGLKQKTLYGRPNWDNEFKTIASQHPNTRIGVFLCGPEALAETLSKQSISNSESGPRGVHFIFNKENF

As to `C=C(CCCC)C(=O)CC[C@H](OC(=O)c1ccccc1-c1ccccc1C(=O)O)c1ccccc1OCCO`, the z-score in assay [1] was 0.509 (inactive); in assay [3] it was 8.58 (active); in assay [4], 1.56 (inactive); in [5] it was 1.82 (inactive); in [6], 0.944 (inactive); in assay [7], -0.27. Besides, the z-score in [8] was 3.25 (inactive); in assay [9], 0.0107 (inactive); in assay [10], -1.15; in [11], 0.305; in [12], 1.1; in assay [13], -0.669. The z-score in assay [14] was -3.38; in assay [15] it was -3.85; in assay [16] it was -0.309; in assay [17] it was 0.954 (inactive); in assay [18], -0.873; in assay [19] it was 0.311. Also, the z-score in [20] is -0.22 (inactive). The same molecule showed a composite z-score in [2] of -0.0984.

`CC(C)C[C@@H]1NC(=O)CNC(=O)[C@@]23C(=O)N[C@@H](Cc4ccccc4)C2[C@H](C)[C@@]2(C)O[C@H]2C3/C=C/C/C=C\CNC1=O` (stereo not given in full): the z-score in assay [1] is -0.455 (inactive); in assay [3], 0.349 (inactive); in assay [4], -0.262 (inactive); in [5], 0.183 (inactive); in assay [6], -0.16 (inactive); in [7], -0.0425. Also, the z-score in [8] was 0.217 (inactive); in assay [9], 1.1 (inactive); in [10], 0.149; in [11] it was -0.692; in assay [12], 0.404; in [13], -0.262. Further, the z-score in assay [14] is 0.0565; in assay [15] it was -0.939; in assay [16] it was -0.513; in assay [17], 0.00154 (inactive); in [18], -0.385; in assay [19] it was -0.181. Further, in assay [20], the z-score is 0.547 (inactive). In assay [2], this molecule had a composite z-score of -0.0265.

Regarding `O=C1C2C=CC(C(O)C=Cc3ccc([N+](=O)[O-])cc3)N(Nc3ccccc3)C2C(=O)N1c1ccccc1` (stereo not given), the z-score was -0.323 (inactive) in assay [1]; 11 (active) in assay [3]; 2.2 (inactive) in assay [4]; 0.478 (inactive) in [5]; 1.81 (inactive) in assay [6]; -0.914 in [7]. In addition, the z-score is -1.72 (inactive) in assay [8]; -2.96 (inactive) in assay [9]; -2.32 in [10]; 2.48 in assay [11]; -0.123 in [12]; 1.28 in assay [13]. The z-score was 0.0385 in assay [14]; -0.0477 in assay [15]; -0.0526 in assay [16]; -1.19 (inactive) in assay [17]; -0.175 in assay [18]; -0.951 in [19]. Besides, the z-score in assay [20] is -0.102 (inactive). The composite z-score in assay [2] came out at 0.424.

`CN(C)CCCC[C@@H]1NC(=O)[C@@H]2C[C@H](C(=O)O)[C@H](c3cccc(OCCO)c3)N2C1=O`: the z-score in assay [1] was 0.408 (inactive); in [3], 2.07 (inactive); in [4], 0.2 (inactive); in assay [5], -0.725 (inactive); in [6], -0.0176 (inactive); in assay [7] it was -0.564. For the same molecule, the z-score in assay [8] was 1.11 (inactive); in assay [9] it was 0.306 (inactive); in assay [10] it was 1.18; in [11] it was 0.0184; in assay [12], 0.13; in assay [13], 0.201. Besides, the z-score is 0.238 in [14]; 0.312 in [15]; 1.05 in [16]; -0.864 (inactive) in [17]; -0.804 in assay [18]; 0.174 in assay [19]. Besides, in assay [20], the z-score was 0.593 (inactive). Also, in assay [2], the composite z-score is -0.147.

On to `C=CCC(OC(C)=O)[C@@H]1[C@@H](N(Cc2ccc(-c3cccc(C(F)(F)F)c3)o2)C(=O)c2cccc3ccccc23)c2cc(OCCCO)ccc2N1C(=O)Cc1ccc(OC)cc1` (stereo not given in full), for which the z-score in assay [1] was 0.386 (inactive); in assay [3] it was 1.62 (inactive); in assay [4] it was 0.753 (inactive); in assay [5] it was 1.94 (inactive); in assay [6] it was 0.702 (inactive); in assay [7], 0.461. In addition, the z-score in assay [8] was -3.21 (inactive); in assay [9], -1.73 (inactive); in assay [10], -1.49; in assay [11] it was 0.546; in assay [12], 0.612; in assay [13], 0.598. Further, the z-score in assay [14] was -1.16; in assay [15], -1.76; in assay [16] it was 2.32; in assay [17] it was 0.0601 (inactive); in assay [18], -0.748; in assay [19], -0.0799. The z-score in assay [20] is 0.643 (inactive). In [2], the composite z-score is -0.0818.

On to `C[C@]1(C(=O)NCCN2CCOCC2)c2ccccc2C(=O)N(Cc2cc(F)cc(C(F)(F)F)c2)[C@H]1c1ccc(CO)cc1`, for which the z-score was 1.28 (inactive) in assay [1]; 5.73 (inactive) in assay [3]; 0.651 (inactive) in [4]; 1.24 (inactive) in [5]; 0.28 (inactive) in assay [6]; 0.523 in assay [7]. Besides, the z-score in [8] is 0.51 (inactive); in assay [9] it was 0.798 (inactive); in assay [10] it was -0.291; in [11] it was 0.13; in [12], -0.35; in assay [13], 0.545. The z-score is -0.89 in assay [14]; 0.231 in assay [15]; 2.36 in assay [16]; 0.835 (inactive) in [17]; 0.695 in assay [18]; -0.714 in assay [19]. Also, the z-score in assay [20] is 0.693 (inactive). Besides, the composite z-score in [2] came out at 0.0892.

Turning to `CCCCCN1CC=CC23O[C@@H]4/C=C\CCC(C)OC(=O)C4[C@H]2C(=O)N(CCCCCCO)[C@@H]3C1=O` (stereo not given in full), the z-score was 1.6 (inactive) in assay [1]; 1.25 (inactive) in assay [3]; 0.971 (inactive) in assay [4]; 0.26 (inactive) in assay [5]; 0.967 (inactive) in assay [6]; 2.19 in [7]. Also, the z-score was 1.25 (inactive) in [8]; 0.0532 (inactive) in assay [9]; 1.74 in [10]; 0.29 in [11]; 0.644 in assay [12]; 0.822 in assay [13]. Moreover, the z-score is 1.6 in [14]; 0.656 in assay [15]; 0.589 in [16]; 0.785 (inactive) in assay [17]; -0.141 in [18]; -0.459 in assay [19]. Also, in assay [20], the z-score is 0.944 (inactive). This molecule showed a composite z-score in assay [2] of 0.0378.

For the molecule `CC(=O)n1cc(C(O)C2C=CC3C(=O)N(c4ccccc4)C(=O)C3N2Nc2ccc(C(C)C)cc2)c2ccccc21` (stereo not given), the z-score in [1] was -1.44 (inactive); in [3], 2.38 (inactive); in [4], 0.959 (inactive); in [5], -0.43 (inactive); in [6], 1.46 (inactive); in assay [7], -1.04. Besides, the z-score in assay [8] is -1.19 (inactive); in assay [9] it was -2.92 (inactive); in assay [10], -3.44; in assay [11] it was -0.545; in assay [12], -0.745; in assay [13] it was -1.08. Also, the z-score in assay [14] was -0.829; in assay [15], -1.33; in assay [16] it was -0.975; in [17], -1.16 (inactive); in assay [18], -0.886; in assay [19], 0.299. Besides, the z-score in [20] was 0.169 (inactive). Besides, the composite z-score in [2] came to 0.698.

For `COC(=O)[C@@]1(Cc2ccc(F)cc2)[C@H]2c3cc(C(=O)N4CCCC4)n(C)c3C[C@H]2CN1C(=O)c1ccccc1`, the z-score in assay [1] was -0.327 (inactive); in assay [3] it was 2.59 (inactive); in [4], 0.107 (inactive); in assay [5], -0.105 (inactive); in assay [6], 0.47 (inactive); in assay [7] it was 0.305. In addition, the z-score is 0.282 (inactive) in assay [8]; -0.466 (inactive) in [9]; -0.565 in assay [10]; -0.893 in assay [11]; 0.502 in assay [12]; -0.429 in assay [13]. Also, the z-score is -1.63 in [14]; -1.01 in [15]; 1.29 in assay [16]; -1 (inactive) in assay [17]; -0.392 in [18]; -0.206 in [19]. Also, the z-score in [20] is 1.13 (inactive). This molecule registered a composite z-score in assay [2] of 0.603.
